# Experimental data reported in ChEMBL document CHEMBL5308504, “Tm Shift (DSF) assay results for EUbOPEN Chemogenomics Library” (2023).
# How the values were obtained:
# Details in all cases: Compound concentration 20.0 uM, Protein concentration 2.0 uM, Result type QC Liability
# [1] = target: Tyrosine-protein kinase ABL1 (Homo sapiens) (UniProt P00519)
# [2] = target: Cyclin-dependent kinase 2 (Homo sapiens) (UniProt P24941)
# [3] = target: Casein kinase I isoform delta (Homo sapiens) (UniProt P48730)
# [4] = target: Glycogen synthase kinase-3 beta (Homo sapiens) (UniProt P49841)
# [5] = target: Mitogen-activated protein kinase 1 (Homo sapiens) (UniProt P28482)
# [6] = target: T1, Aurora kinase A (Homo sapiens) (UniProt O14965)
# T1 sequence (whole entry): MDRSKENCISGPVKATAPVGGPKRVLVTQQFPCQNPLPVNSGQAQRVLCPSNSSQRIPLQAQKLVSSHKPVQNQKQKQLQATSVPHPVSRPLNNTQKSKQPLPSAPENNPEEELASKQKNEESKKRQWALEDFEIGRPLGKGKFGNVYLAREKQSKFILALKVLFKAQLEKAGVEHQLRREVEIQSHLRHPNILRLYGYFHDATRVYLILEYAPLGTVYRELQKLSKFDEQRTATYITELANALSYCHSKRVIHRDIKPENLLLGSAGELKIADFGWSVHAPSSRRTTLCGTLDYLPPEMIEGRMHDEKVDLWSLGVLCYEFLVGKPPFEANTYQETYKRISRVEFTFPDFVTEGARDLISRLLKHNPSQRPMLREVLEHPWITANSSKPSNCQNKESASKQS
# Casein kinase I isoform delta (Homo sapiens), sequence (P48730 whole entry, looked up, canonical isoform): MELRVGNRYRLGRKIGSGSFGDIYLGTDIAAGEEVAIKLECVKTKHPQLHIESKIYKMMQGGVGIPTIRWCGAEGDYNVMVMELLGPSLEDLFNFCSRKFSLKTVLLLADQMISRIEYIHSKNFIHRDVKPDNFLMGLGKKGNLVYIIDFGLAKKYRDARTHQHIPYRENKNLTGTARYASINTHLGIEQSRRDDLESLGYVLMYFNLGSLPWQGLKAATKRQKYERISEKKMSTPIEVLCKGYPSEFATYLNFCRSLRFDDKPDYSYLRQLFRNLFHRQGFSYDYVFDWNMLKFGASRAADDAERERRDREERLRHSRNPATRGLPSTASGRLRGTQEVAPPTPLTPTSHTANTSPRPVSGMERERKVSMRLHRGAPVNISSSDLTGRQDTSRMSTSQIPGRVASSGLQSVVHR
# Glycogen synthase kinase-3 beta (Homo sapiens), sequence (P49841 whole entry, looked up): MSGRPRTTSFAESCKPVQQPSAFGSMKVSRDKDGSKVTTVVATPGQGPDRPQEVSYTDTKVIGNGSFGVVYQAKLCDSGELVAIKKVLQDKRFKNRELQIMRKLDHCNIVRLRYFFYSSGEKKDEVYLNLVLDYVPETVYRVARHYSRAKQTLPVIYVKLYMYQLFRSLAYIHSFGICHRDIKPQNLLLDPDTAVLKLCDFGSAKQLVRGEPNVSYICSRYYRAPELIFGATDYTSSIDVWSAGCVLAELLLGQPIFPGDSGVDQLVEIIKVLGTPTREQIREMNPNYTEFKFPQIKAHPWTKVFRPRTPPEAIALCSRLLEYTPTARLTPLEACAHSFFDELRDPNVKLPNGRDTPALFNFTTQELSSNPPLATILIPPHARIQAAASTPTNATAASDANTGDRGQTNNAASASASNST
# Mitogen-activated protein kinase 1 (Homo sapiens), sequence (P28482 whole entry): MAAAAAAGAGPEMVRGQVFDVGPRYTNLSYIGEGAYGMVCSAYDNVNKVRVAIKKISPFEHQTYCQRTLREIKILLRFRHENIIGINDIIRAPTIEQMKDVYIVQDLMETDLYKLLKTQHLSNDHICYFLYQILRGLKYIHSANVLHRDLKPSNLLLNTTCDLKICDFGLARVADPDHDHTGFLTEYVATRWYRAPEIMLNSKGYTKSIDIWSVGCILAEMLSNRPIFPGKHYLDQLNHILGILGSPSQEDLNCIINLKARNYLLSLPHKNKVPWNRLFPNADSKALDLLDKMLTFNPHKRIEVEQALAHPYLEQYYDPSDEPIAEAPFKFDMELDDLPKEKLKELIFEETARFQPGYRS
# Tyrosine-protein kinase ABL1 (Homo sapiens), sequence (P00519 whole entry): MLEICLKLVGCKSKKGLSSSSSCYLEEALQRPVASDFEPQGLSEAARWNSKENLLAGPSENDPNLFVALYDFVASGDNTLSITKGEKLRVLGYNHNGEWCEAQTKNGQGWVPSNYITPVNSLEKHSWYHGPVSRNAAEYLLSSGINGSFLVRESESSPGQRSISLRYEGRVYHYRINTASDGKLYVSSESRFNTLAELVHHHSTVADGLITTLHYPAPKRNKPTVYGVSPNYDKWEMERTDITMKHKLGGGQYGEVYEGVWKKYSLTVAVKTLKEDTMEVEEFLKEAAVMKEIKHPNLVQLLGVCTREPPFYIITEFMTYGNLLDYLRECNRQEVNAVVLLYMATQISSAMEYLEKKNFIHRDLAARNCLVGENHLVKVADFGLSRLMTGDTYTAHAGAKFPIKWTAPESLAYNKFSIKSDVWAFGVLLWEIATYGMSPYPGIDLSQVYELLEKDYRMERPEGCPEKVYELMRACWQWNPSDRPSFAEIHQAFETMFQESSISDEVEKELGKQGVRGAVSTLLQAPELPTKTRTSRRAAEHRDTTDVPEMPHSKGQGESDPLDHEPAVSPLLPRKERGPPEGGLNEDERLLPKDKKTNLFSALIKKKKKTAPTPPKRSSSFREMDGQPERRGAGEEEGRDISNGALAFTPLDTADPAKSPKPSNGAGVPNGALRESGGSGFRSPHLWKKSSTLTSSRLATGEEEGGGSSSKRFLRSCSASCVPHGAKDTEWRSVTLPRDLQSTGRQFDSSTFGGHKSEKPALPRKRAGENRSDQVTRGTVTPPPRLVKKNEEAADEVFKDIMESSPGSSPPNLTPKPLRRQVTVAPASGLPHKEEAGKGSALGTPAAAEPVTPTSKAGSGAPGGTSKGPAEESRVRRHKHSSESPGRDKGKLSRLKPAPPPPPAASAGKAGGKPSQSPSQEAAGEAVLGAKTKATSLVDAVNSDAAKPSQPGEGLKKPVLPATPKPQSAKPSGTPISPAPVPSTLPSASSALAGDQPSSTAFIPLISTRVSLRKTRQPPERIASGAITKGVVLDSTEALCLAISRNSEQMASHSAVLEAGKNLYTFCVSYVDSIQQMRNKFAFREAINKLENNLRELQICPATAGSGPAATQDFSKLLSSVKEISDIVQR
SMILES,ΔTm [1],ΔTm [2],ΔTm [3],ΔTm [4],ΔTm [5],ΔTm [6]
COc1cc(-c2cc3ncccc3c(O[C@@H](C)[C@H]3CNC(=O)C3)n2)cc(OC)c1OC,0.48 °C,0.19 °C,1.43 °C,-0.57 °C,0.06 °C,2.08 °C
CCOC(=O)/N=C(\N)c1ccc(OCc2cccc(COc3ccc(C(C)(C)c4ccc(OC(=O)OCC)cc4)cc3)c2)cc1,0.03 °C,-3.47 °C,-11.2 °C,-4.21 °C,-11.6 °C,-7.28 °C
CCS(=O)(=O)c1cc2cc(C[C@](O)(CC(C)(C)c3ccc(F)cc3C(N)=O)C(F)(F)F)[nH]c2cn1,0.15 °C,0.5 °C,0.37 °C,-0.73 °C,0.36 °C,0.03 °C
C[C@@]1(Cc2ccc(C#N)cc2)C(=O)N(c2cc(Cl)cc(Cl)c2)c2ncc(C(=O)NC3(c4nc(C5CCC5)no4)CC3)n21,0.13 °C,-0.03 °C,3.08 °C,10.7 °C,3.07 °C,11.8 °C
Cc1cn(CCN2CCN(c3ccccc3-c3cc(C#N)cc(C(=O)NCCCN4CCCC4)c3)CC2)c2ccccc12,0.13 °C,0.91 °C,-2.16 °C,-0.98 °C,0.52 °C,-0.16 °C
CC(C)c1cnc(NC(=O)Cc2ccccc2)s1,1.04 °C,4.66 °C,2.55 °C,3.64 °C,0.91 °C,-0.53 °C
Cc1nc2cccnc2n2c(-c3cc(C(C)(C)O)ncc3Cl)nnc12,-0.85 °C,0.85 °C,0.33 °C,-0.45 °C,0.31 °C,-0.06 °C
Cc1cc2c(-c3ccco3)cnc(N[C@H]3CCN(C)C[C@@H]3C(=O)NC3CCCCC3)c2[nH]c1=O,0.25 °C,0.22 °C,0.37 °C,-0.67 °C,0.2 °C,-1.37 °C
NC(=O)c1sc2nc(N3CCC(NC[C@H](O)c4ccccn4)CC3)cc(C(F)(F)F)c2c1N,1.22 °C,1 °C,1.86 °C,0.72 °C,0.39 °C,1.06 °C
Cc1csc(S(=O)(=O)N(CC(C)C)c2cc3c(cc2OCc2ccc(C(=O)O)cc2)CCC3)n1,0.11 °C,-0.15 °C,-0.34 °C,0 °C,-0.27 °C,-0.4 °C
CCC(=O)N[C@@H]1CC[C@H](C(=O)N(C)c2ccc(-c3nc4ccccc4o3)cc2)C1,0.73 °C,0.64 °C,0.6 °C,-0.1 °C,0.12 °C,0.03 °C
Cc1csc(-c2nnc(Nc3ccc(Oc4ncccc4-c4ccnc(N)n4)cc3)c3ccccc23)c1,7.01 °C,0.42 °C,0.58 °C,-4.11 °C,4.87 °C,13.8 °C
COc1cc(-c2cn(C)c(=O)c3cnccc23)c(OC)cc1CN(C)C,0.49 °C,0.53 °C,0.06 °C,0.1 °C,-0.12 °C,-0.18 °C
Cc1ccc(-n2nc(C(C)(C)C)cc2NC(=O)Nc2ccccc2F)cc1,1.53 °C,1.51 °C,2.52 °C,-0.41 °C,3.34 °C,-1.69 °C
CN[C@@H](C)C(=O)N[C@H](C(=O)N1CCC[C@H]1C(=O)N[C@H]1c2ccccc2C[C@H]1OCC#CC#CCO[C@@H]1Cc2ccccc2[C@@H]1NC(=O)[C@@H]1CCCN1C(=O)[C@@H](NC(=O)[C@H](C)NC)C1CCCCC1)C1CCCCC1,0.18 °C,-0.48 °C,0.49 °C,-1.17 °C,0.11 °C,-1.88 °C
NC1(c2ccc(-c3nc4c(O)ccnn4c3-c3ccccc3)cc2)CCC1,0.22 °C,-0.34 °C,0.07 °C,-0.72 °C,0.46 °C,0.43 °C
CCc1ccc(N(CC(C)C)S(=O)(=O)c2ccc(OCC3CCOCC3)c(CO)c2)cc1,-3.79 °C,0.33 °C,0.71 °C,0 °C,0.2 °C,-8.48 °C
Cc1nc(-c2ccc(C(F)(F)F)cc2)sc1C(=O)NCc1ccc(OC(C)(C)C(=O)O)cc1,0.61 °C,0.76 °C,0.63 °C,-0.64 °C,0.34 °C,0.59 °C
CC(C)(C)c1cc(NC(=O)c2csc(Nc3ccc(Cl)cc3)n2)no1,-0.19 °C,0.91 °C,1.05 °C,-2.8 °C,-3.27 °C,1.67 °C
Cc1cc(C2CCCNC2)ccc1Nc1ncc(Br)c(NCc2cccc3c2C(C)(C)C(=O)N3)n1 (stereo unspecified),1.52 °C,2.03 °C,0.34 °C,1.91 °C,2.1 °C,3.81 °C
O=C(O)c1ccc(OCCCc2ccc(OCCCCOC3CCCCC3)cc2)c(C(=O)NC2CCCC(C(=O)O)C2)c1 (stereo unspecified),-0.97 °C,-0.34 °C,0.18 °C,-0.84 °C,-0.39 °C,-1.1 °C
CC(C)(C)OC(=O)CN1C(=O)c2c(OCC(=O)O)cccc2Oc2ccc(C(F)(F)F)cc21,0.48 °C,0.55 °C,0.4 °C,1.17 °C,0.51 °C,-0.28 °C
Cc1cc(C)nc(Nc2ncc(C(=O)NCCc3c(C)[nH]c4ccccc34)cn2)c1,-0.23 °C,0.75 °C,-0.55 °C,-2.26 °C,-0.02 °C,0.27 °C
COc1ccc(C(F)(F)F)cc1NC(=O)Nc1ccc(Oc2cc(C)nc(N)n2)c2ccccc12,5.29 °C,1.11 °C,0.31 °C,1.99 °C,0.06 °C,-0.77 °C
CNc1ncc2cc(-c3ccc(-c4ncccc4F)cc3Cl)c(=O)n(C[C@H]3OC[C@H](N)CO3)c2n1,4.27 °C,1.01 °C,0.79 °C,-0.51 °C,3.43 °C,4.87 °C
CN1Cc2nccc(-c3cn(C)nc3-c3ccc(F)cc3)c2C1=O,1.06 °C,0.02 °C,8 °C,-0.07 °C,0.37 °C,-0.11 °C
